From PubChem BioAssay AID492996 (Johns Hopkins Ion Channel Center, 2010)
Entries with a potency or affinity are not part of this list. A number with no mark means an inactive call.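 The calls were made as follows: active = peak inhibition of the TRPC4 channel signal over 30% at some dose, with a fitted dose response curve; inactive = no inhibition or no dose response curve.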

molecular target: Short transient receptor potential channel 4 (Mus musculus) (UniProt Q9QUQ5); assay: mouse TRPC4 block via Gq-coupled stimulation – cell-based, acetylcholine stimulus, HEK293 TRPC4, Fluo-4, SAR follow-up (AID 492996); conditions: HEK293 TRPC4 cells, ACh-evoked Fluo-4 calcium flux; series mostly up to 20 µM; fluorescence ratio, lower = inhibition: at the top concentration
Sequence (Q9QUQ5 whole entry, looked up): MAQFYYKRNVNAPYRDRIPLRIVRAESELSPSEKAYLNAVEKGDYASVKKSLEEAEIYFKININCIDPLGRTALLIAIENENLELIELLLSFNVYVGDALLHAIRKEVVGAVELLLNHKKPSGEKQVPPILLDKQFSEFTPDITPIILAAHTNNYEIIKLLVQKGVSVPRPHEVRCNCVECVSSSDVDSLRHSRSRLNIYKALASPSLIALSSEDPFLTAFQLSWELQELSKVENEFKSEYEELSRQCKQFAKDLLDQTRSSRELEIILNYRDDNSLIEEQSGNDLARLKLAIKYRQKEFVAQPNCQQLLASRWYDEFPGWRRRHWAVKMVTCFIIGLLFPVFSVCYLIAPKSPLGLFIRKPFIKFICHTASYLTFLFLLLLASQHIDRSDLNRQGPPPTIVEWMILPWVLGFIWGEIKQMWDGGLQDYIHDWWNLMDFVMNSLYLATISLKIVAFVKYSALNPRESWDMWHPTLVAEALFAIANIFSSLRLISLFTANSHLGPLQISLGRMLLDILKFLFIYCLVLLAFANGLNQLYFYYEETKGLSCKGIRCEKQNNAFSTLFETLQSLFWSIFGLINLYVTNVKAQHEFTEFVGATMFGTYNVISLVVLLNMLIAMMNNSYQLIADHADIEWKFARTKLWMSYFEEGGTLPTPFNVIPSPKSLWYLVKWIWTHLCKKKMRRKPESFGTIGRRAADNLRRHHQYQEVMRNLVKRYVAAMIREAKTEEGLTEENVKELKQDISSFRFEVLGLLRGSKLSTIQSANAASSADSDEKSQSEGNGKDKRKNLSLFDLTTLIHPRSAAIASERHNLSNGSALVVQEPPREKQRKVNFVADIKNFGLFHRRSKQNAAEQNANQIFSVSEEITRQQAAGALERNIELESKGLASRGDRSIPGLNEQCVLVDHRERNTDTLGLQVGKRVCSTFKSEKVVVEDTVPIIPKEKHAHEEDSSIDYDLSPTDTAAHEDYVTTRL

Compound | fluorescence ratio, lower = inhibition
COCCN(C)c1cc(C)c2ccccc2n1 | 23
Cc1ccc2nc(N3CCCCCC3)cc(C)c2c1 | 48.1
Cc1cc(N2CCCC(O)C2)nc2ccccc12 (stereo unspecified) | 20.8
Cc1ccnc(N2CCCCCC2)n1 | 71.1
c1ccc(-c2cc(N3CCCCCC3)nc3ccccc23)cc1 | 52
Cc1cc(N2CCN(CC3CCCO3)CC2)nc2ccccc12 (stereo unspecified) | 19.4
Cc1cc(N(C)CCN(C)C)nc2ccccc12 | 16.7
Cc1cc(N2CCCCCC2)nc2c(C)cccc12 | 73.1
Cc1cc(N2CCN(c3ccccc3C#N)CC2)nc2ccccc12 | 20.5
CCc1ccc2nc(N3CCCCCC3)cc(C)c2c1 | 78.4
Cc1ccnc(N2CCCCCC2)c1 | 61.9
Cc1cc(N2CCC(N3CCOCC3)CC2)nc2ccccc12 | 16.1
Cc1cc(N2CCN(c3ncccn3)CC2)nc2ccccc12 | 17.9
COc1ccc(N2CCN(c3cc(C)c4ccccc4n3)CC2)cc1 | 18.8
CCN(CC)c1cc(C)c2ccccc2n1 | 18.9
FC(F)(F)c1cc(N2CCCCCC2)nc2ccccc12 | 83.4
COc1ccccc1N1CCN(c2cc(C)c3ccccc3n2)CC1 | 21.2
Cc1cc(N2CCCCCC2)nc2ccc(F)cc12 | 63.4
Cc1cc(N2CC(C)CC(C)C2)nc2ccccc12 (stereo unspecified) | 15.6
Cc1cc(N2CCOCC2)nc2ccccc12 | 19.9
Cc1cc(N2CCOc3ccccc32)nc2ccccc12 | 22.6
